Screening data (PubChem BioAssay)
Many of the other results were omitted from the sample, so hits are more common in it than they were.
TSHR ag – TSH receptor (human) agonism | P16473 | HEK293-CNG-TSHR cells (CNG channel as cAMP sensor), membrane potential dye, cAMP | Potency, µM (series often up to 57.1 µM), without a hit: top-dose activation, most hits filed as activators | 0.48% of 73,000 active; active means well fitted activation curve with a large enough effect in the main read-out, with a control signal flat, not every such curve was filed as active; inconclusive means small, poorly fitted or top-dose-only effect, or a change in a side signal; inactive means no such curve, though single readings can be large or run the other way; % of control where 0% means no effect;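 further: the control signal comes from parental cells without the receptor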
Target sequence (P16473 whole entry, looked up): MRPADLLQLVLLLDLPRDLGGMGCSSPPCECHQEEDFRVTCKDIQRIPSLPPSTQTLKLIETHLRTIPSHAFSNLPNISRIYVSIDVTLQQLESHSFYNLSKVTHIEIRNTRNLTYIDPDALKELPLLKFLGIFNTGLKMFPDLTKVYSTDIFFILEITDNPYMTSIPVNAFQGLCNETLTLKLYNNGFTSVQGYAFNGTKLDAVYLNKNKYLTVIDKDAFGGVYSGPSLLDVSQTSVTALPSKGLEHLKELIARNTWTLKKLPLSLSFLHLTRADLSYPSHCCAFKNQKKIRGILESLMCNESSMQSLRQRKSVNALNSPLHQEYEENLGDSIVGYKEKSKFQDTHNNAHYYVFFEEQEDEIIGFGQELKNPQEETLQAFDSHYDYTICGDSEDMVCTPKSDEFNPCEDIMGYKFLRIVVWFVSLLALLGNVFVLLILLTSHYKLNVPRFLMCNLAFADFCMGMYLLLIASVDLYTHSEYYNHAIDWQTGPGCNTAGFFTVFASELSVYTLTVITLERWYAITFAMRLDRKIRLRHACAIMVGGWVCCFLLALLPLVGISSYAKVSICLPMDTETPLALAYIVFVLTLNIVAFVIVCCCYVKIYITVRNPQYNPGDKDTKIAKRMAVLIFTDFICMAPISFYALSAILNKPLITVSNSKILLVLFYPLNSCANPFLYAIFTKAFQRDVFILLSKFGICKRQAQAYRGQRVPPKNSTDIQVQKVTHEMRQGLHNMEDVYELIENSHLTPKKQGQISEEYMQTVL
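cAMP rise detected as CNG-channel membrane depolarization by fluorescent dye (emission 590 nm), 30 min after compound, following 60 min dye loading containing 100 uM RO 20-1724 at room temperature. Cells: TSHR/CNG HEK 293, with parental CNG HEK 293 as control.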
HEK293 cAMP cs – parental HEK293 cAMP activation (counter-screen); parental HEK293 CNG cAMP sensor, membrane potential fluorescence; Potency, µM (highest dose often 57.1 µM), inactives show at the top dose activation, usual class: activators; 2.5% of 73,000 active; AID 938; further: % of control where 0% means no effect; nearly all actives have a fitted effect of over 55% in size
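Counterscreen for endogenous-receptor signalling: CNG-channel HEK 293 cells report cAMP rise by membrane depolarization. After 60 min dye equilibration with 100 uM RO 20-1724, compounds incubated 30 min before bottom-read fluorescence at 590 nm.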
Imprint erasure – inducers of genomic imprint erasure in mouse ES cells. mouse ES Peg3-LacZ reporter, beta-gal luminescence, 40 h. Potency, µM (doses to about 60.7 µM), for inactives: at the highest dose activity change, positive = activation, usual class: activators. 0.02% of 110,000 active. AID 1948
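Gelatin-coated wells received 300 freshly trypsinized female ES cells with a Peg3LacZ-Neo reporter on the maternal allele, then incubated 40 hours at 37C. BetaGlo was added for 5 minutes at room temperature before a single luminescence read.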
The depositor's hits bear a star; [ ] = remark or other dose. Unless noted, the call rests on the fitted dose curve; in most records, active means well fitted activation curve with a large enough effect; inconclusive means small, poorly fitted or top-dose-only effect; inactive means no such curve, though single readings can be large or run the other way. Potency means the concentration at half of the fitted maximal effect.

How did Cn1ncc2c(N3CCN(c4ccc(F)cc4)CC3)ncnc21 do in these assays?
Imprint erasure: -12.1%[10.9 µM]

How did COc1cc2c(cc1O)[C@@H](c1cc(O)c(O)c(OC)c1)[C@@](O)(C(=O)O)[C@@H](CO)[C@@H]2O do in these assays?
TSHR ag: 8.4%[11.4 µM]; HEK293 cAMP cs: -4.0%[11.4 µM]; Imprint erasure: -2.3%[10.9 µM]

Results for COC(=O)[C@@]1(Cc2ccc(F)cc2)[C@H]2c3cc(C(=O)N(C)C)n(Cc4ccsc4Br)c3C[C@H]2CN1C(=O)c1ccccc1 ?
TSHR ag: inconclusive; HEK293 cAMP cs: 3.98µM*; Imprint erasure: -26.4%

Results for C=CCOC(=O)C(C(C)=O)C(NC(=O)OC)c1cccc(C(F)(F)F)c1 (centres undefined) ?
TSHR ag: 8.5%[11.4 µM]; HEK293 cAMP cs: 5.8%[11.4 µM]

What do the screens show for `COC(=O)c1ccc(C(NC(=O)OCc2ccccc2)/C(F)=C/[C@@H](C)C(=O)NCc2cc(F)cc(F)c2)cc1` (some centres undefined)?
TSHR ag: 14.7%; HEK293 cAMP cs: 15.7%; Imprint erasure: -10.6%

How did COc1ccc(-c2cc([C@H](O)C3CCCCN3)c3ccccc3n2)cc1 (some centres undefined) do in these assays?
Imprint erasure: -9.5%[10.9 µM]

How did CCN(CC)S(=O)(=O)c1ccc2c(c1)nc(CN(C)C(=O)c1cccc(Cl)c1)n2C do in these assays?
Imprint erasure: 6.0%[10.9 µM]

How did O=S(=O)(NCC(c1cccs1)S(=O)(=O)c1ccccc1)c1ccc(F)cc1 (centres undefined) do in these assays?
Imprint erasure: 2.3%[10.9 µM]

What do the screens show for `CCCCC[C@H](O)C=C[C@H]1[C@H](O)CC(=O)[C@H]1CCCCCCC(=O)O`?
TSHR ag: inconclusive; HEK293 cAMP cs: 0.01µM*; Imprint erasure: -4.4%

How did Cc1nc2cnc(Oc3ccccc3)nc2n(Cc2cccs2)c1=O do in these assays?
TSHR ag: inconclusive; HEK293 cAMP cs: 15.8µM*; Imprint erasure: inconclusive

What do the screens show for `Cc1nc2ccccc2c(=O)n1/N=C/c1ccc(N(C)C)cc1`?
TSHR ag: 0.2%; HEK293 cAMP cs: 1.3%; Imprint erasure: -14.0%

How did Cc1c(C(=O)OCCOc2ccccc2)[nH]c2c1C(=O)CC(c1ccccc1Cl)C2 (centres undefined) do in these assays?
Imprint erasure: -23.1%[10.9 µM]

Results for COc1ccc(C2C=C(c3ccc(Cl)cc3)Nc3nc(-c4ccc(Cl)cc4)nn32)cc1 (centres undefined) ?
Imprint erasure: -10.1%[10.9 µM]

Results for CCc1cccc(C)c1NC(=O)CCS(=O)(=O)c1cc(Br)cc2c1N(C(=O)C1CC1)CC2 ?
Imprint erasure: 3.0%[10.9 µM]

Results for CCOC(=O)c1sc2ccccc2c1S(=O)(=O)Nc1ccc(N(C)C)cc1 ?
Imprint erasure: -12.1%[10.9 µM]

What do the screens show for `Cc1nnc(NC(=O)CSc2cn(CCNC(=O)c3ccccc3)c3ccccc23)s1`?
TSHR ag: -4.1%; HEK293 cAMP cs: 10.6%; Imprint erasure: -16.3%

Results for CCN(Cc1ccccc1)C(c1ccncc1)c1nnnn1C(C)(C)C (centres undefined) ?
TSHR ag: inconclusive; HEK293 cAMP cs: inconclusive; Imprint erasure: -12.2%

What do the screens show for `CC(C)(C)n1nnnc1C(c1cccs1)N(Cc1ccccc1)Cc1cccnc1` (centres undefined)?
TSHR ag: inconclusive; HEK293 cAMP cs: 15.8µM*; Imprint erasure: -5.4%

How did CCc1c(O)nc(SCc2ccccc2)n(C(C)CC)c1=O (centres undefined) do in these assays?
TSHR ag: inconclusive; HEK293 cAMP cs: 25.1µM*; Imprint erasure: -8.7%

Results for CCC(C)(C)NC(=O)C(c1cccs1)N(CC1CCCO1)C(=O)Cn1nnc2ccccc21 (centres undefined) ?
TSHR ag: inconclusive; HEK293 cAMP cs: inconclusive; Imprint erasure: -5.6%

Results for COc1ccccc1-c1oc2ccccc2c(=O)c1OC ?
TSHR ag: inconclusive; HEK293 cAMP cs: 31.6µM*; Imprint erasure: -7.7%

What do the screens show for `COc1ccccc1-c1ccc2ncnc(NCc3cccnc3)c2c1`?
TSHR ag: inconclusive; HEK293 cAMP cs: inconclusive; Imprint erasure: 1.5%

Results for c1cncc(CNc2ncnc3ccc(-c4ccoc4)cc23)c1 ?
TSHR ag: 2.1%; HEK293 cAMP cs: -2.4%; Imprint erasure: inconclusive

How did COC(=O)CCC(=O)Oc1ccc(OC(=O)CCC(=O)OC)cc1 do in these assays?
TSHR ag: -1.9%; HEK293 cAMP cs: 3.1%; Imprint erasure: 5.01µM*

What do the screens show for `CCCCNC(=O)c1cnn2c(C)c(Cc3c(F)cccc3Cl)c(C)nc12`?
Imprint erasure: -15.9%[10.9 µM]

Results for O=C(c1cccc(F)c1)N1CCC2(CC1)CCN(c1ccncc1)CC2 ?
TSHR ag: inconclusive; HEK293 cAMP cs: 3.98µM*

Results for CCOc1ccc(C2C=C(c3ccc(C)cc3)Nc3ncnn32)cc1 (centres undefined) ?
TSHR ag: inconclusive; HEK293 cAMP cs: 20µM*; Imprint erasure: -11.1%

What do the screens show for `COC(=O)[C@@]1(Cc2ccc(OC)cc2)[C@H]2c3cc(C(=O)N4CCCC4)n(Cc4ccc(OC)c(OC)c4)c3C[C@H]2CN1C(=O)c1ccccc1`?
TSHR ag: inconclusive; HEK293 cAMP cs: 5.01µM*; Imprint erasure: -11.0%

What do the screens show for `C=C1C(=O)O[C@H]2C[C@@]3(C)CCCC(=C)[C@@H]3C[C@H]12`?
TSHR ag: 1.8%; HEK293 cAMP cs: 1.8%

Results for COc1ccc(Cl)cc1NC(=O)CSc1nnc2[nH]c(=O)cc(-c3ccccc3)n12 ?
Imprint erasure: -4.1%[10.9 µM]

How did CNc1ncnc2ccc(-c3ccccc3C)cc12 do in these assays?
TSHR ag: inconclusive; HEK293 cAMP cs: 2µM*; Imprint erasure: -53.3%

Results for O=C(c1cc(C(F)(F)F)cc(C(F)(F)F)c1)N1CCC2(CC1)CCN(c1ccncc1)CC2 ?
TSHR ag: inconclusive; HEK293 cAMP cs: 3.16µM*

How did CCOC(=O)C1=C(C)NC(C)=C(C(=O)OCC)C1c1ccc(O)cc1 do in these assays?
TSHR ag: inconclusive; HEK293 cAMP cs: inconclusive; Imprint erasure: -5.3%

What do the screens show for `Cc1nnc(C)n1/N=C/c1cc(Br)ccc1O`?
TSHR ag: -6.7%; HEK293 cAMP cs: -21.3%

What do the screens show for `O=c1c2ccccc2nnn1CSc1nc2cc(Cl)ccc2c(=O)n1Cc1ccco1`?
TSHR ag: inconclusive; HEK293 cAMP cs: 2µM*; Imprint erasure: -8.0%

What do the screens show for `Cc1ccc(C(=O)c2oc3ccccc3c2NC(=O)c2cc(=O)c3cc(C)ccc3o2)cc1`?
Imprint erasure: 2.6%[10.9 µM]

What do the screens show for `COc1ccc(-c2cc(C(=O)N3CCOCC3)c3cc(C)ccc3n2)cc1`?
TSHR ag: 0.2%; HEK293 cAMP cs: 3.8%; Imprint erasure: -11.5%

How did COC(=O)C1=C(C)N(Cc2ccccc2)C2=C(C(C)=O)C(c3ccccc3)[C@@](O)(C(=O)OC)C(=O)N2C1c1ccccc1 (some centres undefined) do in these assays?
TSHR ag: -2.6%[11.4 µM]; HEK293 cAMP cs: 2.2%[11.4 µM]

How did C=CCN=C1SC(C)C(=O)N1S(=O)(=O)c1ccccc1 (centres undefined) do in these assays?
TSHR ag: 3.16µM*; HEK293 cAMP cs: 0.2%; Imprint erasure: -4.8%

What do the screens show for `CC(C)(C)NC(=O)NC(=O)COc1ccccn1`?
TSHR ag: inconclusive; HEK293 cAMP cs: 10µM*; Imprint erasure: -6.2%

What do the screens show for `COC(=O)[C@@]1(Cc2ccc(OC)cc2)[C@H]2c3cc(C(=O)N(C)C)n(Cc4ccccn4)c3C[C@H]2CN1C(=O)c1ccccc1`?
TSHR ag: inconclusive; HEK293 cAMP cs: inconclusive; Imprint erasure: -12.0%

Results for CCOC(=O)c1sc(NC(=O)CSc2nnc(C)s2)c(C(=O)OCC)c1C ?
TSHR ag: inconclusive; HEK293 cAMP cs: 12.6µM*; Imprint erasure: -3.2%

Results for CON(C)C(=O)c1nnc2c3ccccc3n(S(=O)(=O)c3ccc(C)cc3)c2n1 ?
TSHR ag: 3.4%[11.4 µM]; HEK293 cAMP cs: -0.2%[11.4 µM]

How did CC1CCN(c2ccc(-c3nc(C(C)C)no3)cc2[N+](=O)[O-])CC1 do in these assays?
Imprint erasure: -9.6%[10.9 µM]
